# This is a sample that favours compounds with a hit; in the whole collection about 3.3% have one here.
# Tau FP inhib – tau fibrillization inhibition (FP) | P10636 | K18 P301L tau heparin fibrillization, Alexa594 FP, 6 h | AID 1468 | 280,000 tested, 0.39% active | Potency, µM (series often up to 57.7 µM), hits mostly inhibitors; further: nearly all actives have a fitted effect of over 55% in size
# Target sequence (P10636 561-689 P618L limits assumed): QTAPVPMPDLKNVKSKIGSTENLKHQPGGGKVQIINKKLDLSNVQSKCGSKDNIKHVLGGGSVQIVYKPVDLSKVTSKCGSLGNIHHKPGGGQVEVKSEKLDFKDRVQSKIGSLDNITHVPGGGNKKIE
#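 Human tau K18 […] P301L fragment, 15 uM unlabeled plus 0.24 uM Alexa 594-labeled tau (final), with compound and 20 uM heparin in 100 mM sodium acetate pH 7; 6 hr at 37 C, then Alexa 594 FP read.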
# NPSR antagonist – neuropeptide S receptor (human) antagonism, cAMP; CHO-NPSR cells, cAMP TR-FRET, antagonist mode; Potency, µM (top dose mostly 38.3 µM), actives largely listed as inhibitors; 220,000 tested, 1% active; AID 1461; further: nearly all actives have a fitted effect of over 50% in size
# Target sequence (Q6W5P4 whole entry, looked up): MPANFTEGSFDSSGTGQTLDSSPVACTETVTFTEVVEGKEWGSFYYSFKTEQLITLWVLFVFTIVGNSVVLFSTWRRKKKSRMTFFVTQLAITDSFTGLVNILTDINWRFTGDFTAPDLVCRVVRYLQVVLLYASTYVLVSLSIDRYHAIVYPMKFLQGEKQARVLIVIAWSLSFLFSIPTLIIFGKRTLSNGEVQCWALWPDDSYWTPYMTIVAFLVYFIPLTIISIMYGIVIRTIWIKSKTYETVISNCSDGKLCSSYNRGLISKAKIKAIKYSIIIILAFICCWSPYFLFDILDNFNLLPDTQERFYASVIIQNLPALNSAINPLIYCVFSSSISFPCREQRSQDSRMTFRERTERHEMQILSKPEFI
# KinaseGlo FLuc – Kinase-Glo luciferase inhibition (counter-screen). Kinase-Glo luciferase, ATP luminescence, 8 min. 200,000 tested, 0.28% active. Potency, µM (series often up to 38.3 µM), hits mostly inhibitors. Q27757. AID 1379; further: nearly all actives have a fitted effect of over 60% in size
#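 Recombinant Kinase-Glo luciferase, 10 uM ATP (linear range), luciferin; imidazole pH 7.2 / KCl / MgCl2 / Tween / BSA buffer; 8 min RT; luminescence.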
# Tau fluor counter – counter-screen for tau fibril formation inhibitors | tau K18 P301L Alexa594 fluorescence, heparin fibrillization | Potency, µM (top dose mostly 57.7 µM) | 280,000 tested, 0.93% active | AID 1463; further: nearly all actives have a fitted effect of over 55% in size
#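 Human tau K18 P301L (15 uM unlabeled, 0.24 uM Alexa 594-labeled) in 100 mM sodium acetate pH 7 with 20 uM heparin, 6 hr at 37 C. ThT 30 uM added, 1 hr ambient; Alexa 594 FP and total fluorescence read at 555/632 nm.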
# Tau ThT inhib – blocks human tau fibril formation measured by thioflavin T; P10636; recombinant tau K18 P301L (four-repeat tau fragment), heparin-induced fibrillization, ThT fluorescence; Potency, µM (highest dose often 57.4 µM), actives largely listed as inhibitors; 270,000 tested, 2.1% active; AID 1460; further: nearly all actives have a fitted effect of over 55% in size
#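 Heparin-induced fibrillization of the P301L-mutant K18 repeat-domain fragment of human tau was followed by ThT binding in quantitative high-throughput format.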
# A number is an active result; 0 = inactive; ? = inconclusive; - = not tested or not shown; [ ] = remark or other dose. The call rests on the fitted dose curve; in most records, active means well fitted curve in the direction sought with a large enough effect; inconclusive means small, poorly fitted or top-dose-only effect, or another doubt; inactive means no such curve, though single readings can be large; an effect the other way counts as inactive or inconclusive.
SMILES,Tau FP inhib,NPSR antagonist,KinaseGlo FLuc,Tau fluor counter,Tau ThT inhib
COc1ccc(Nc2nc3ccc(C)cc3nc2-n2nc(C)cc2C)cc1Cl,?,-,-,14.1µM[quencher],0
CC1=C(CCC(=O)O)c2cc3nc(cc4[nH]c(cc5[nH]c(cc1n2)c(C)c5C(C)O)c(C)c4C(C)O)C(C)=C3CCC(=O)O (stereo unspecified),?,-,0,0,?
CCc1ccc(N2CSC3=C(C#N)C(c4cccs4)CC(=O)N3C2)cc1 (stereo unspecified),?,0,0,0,13µM
O=C(Cn1c(=O)oc2cc(Cl)ccc21)Nc1cccc(C(F)(F)F)c1,0,-,-,0,0
O=C(O)c1ccc(N=Nc2c(O)[nH]c3cc(Cl)ccc23)cc1,0,0,-,0,4µM
Cc1ccc(C(=O)Nc2nccc(-c3cccs3)n2)cc1,0,0,0,0,0
C/C(=N\Nc1ccc(Cl)c(C(=O)O)c1)c1ccccn1,0,0,-,0,0
COc1cc(NC(=O)c2cc3c(Cl)nc4ccccc4c3s2)cc(OC)c1OC,0,0,0,8.9µM[quencher],?
Cn1cc(C(=O)N/N=C/c2ccc(Br)c([N+](=O)[O-])c2)c2ccccc21,?,0,-,14µM[quencher],-
O=[N+]([O-])c1ccc(N/N=C/c2c[nH]c3ccccc23)cc1,?,0,0,7.9µM[quencher],3.2µM
O=C(Nc1ccc(F)cc1)Nc1ccccc1NS(=O)(=O)c1cccs1,0,0,-,?,0
O=[N+]([O-])c1cc(Cl)cc(/C=N/n2cnnc2)c1O,0,0,0,0,?
Cc1cc(N/N=C/c2ccc(Cl)cc2Cl)nc(NCc2ccccc2)n1,0,?,0,0,?
Cc1nc2ccccc2c(=O)n1/N=C/c1ccc([N+](=O)[O-])o1,?,?,-,?,28µM
O=C(CSc1nc2ccccc2c(=O)n1-c1ccc(F)cc1F)Nc1ccc(N2CCOCC2)cc1,0,0,0,?,?
O=S(=O)(c1ccc2nc(-c3ccccc3)[nH]c2c1)N1CCN(c2cccc(Cl)c2)CC1,?,0,0,?,0
COc1ccc(-c2noc(-c3ccc4c(c3)OCO4)n2)cc1,0,0,0,0,?
Nc1ccccc1C(=O)NNC(=O)C(=O)/C=C(\O)c1ccccc1,0,0,-,0,?
CCc1ccc(C2CC(c3ccco3)=NN2S(C)(=O)=O)cc1 (stereo unspecified),0,0,11.2µM,0,0
CCCOc1cccc(C2c3c(oc4ccc(F)cc4c3=O)C(=O)N2CCCN2CCOCC2)c1 (stereo unspecified),0,-,-,0,0
CCCCCCCCCCCC1=C(O)C(=O)C=C(O)C1=O,20µM,-,0,11µM[quencher],10µM
CCN(CC)CCn1c(-c2ccccc2)nc2c(NCCO)nc(C)nc21,?,-,0,0,0
Nc1ccc2oc(-c3cccc4ccccc34)nc2c1,0,0,0,16µM[quencher],?
CCOc1cccc(CNc2ccc(O)cc2)c1OCc1ccc(Cl)cc1Cl,28µM,?,0,?,28µM
O=[N+]([O-])/C(C(Cl)=C(Cl)Cl)=C(\Sc1ccccc1)N1CCCCC1,?,0,0,0,25µM
SMILES,Tau FP inhib,NPSR antagonist,KinaseGlo FLuc,Tau fluor counter,Tau ThT inhib
COc1ccc(Nc2nc(Nc3ccc(OC)cc3OC)nc(N3CCOCC3)n2)c(OC)c1,0,-,-,2.8µM[quencher],?
CCN(CC)C(=O)c1sc2c(c1C)c(=O)n(-c1ccc(Cl)c(Cl)c1)c(=O)n2Cc1cc(=O)n2c(C)cccc2n1,0,-,-,0,0
COc1ccc(-c2noc(-c3ccc(NC(C)c4ccccc4)c([N+](=O)[O-])c3)n2)cc1OC (stereo unspecified),0,-,-,0,0
COC(=O)C/C=C\[C@@H](C)[C@@H](/C=N\O[C@@H]1O[C@H](COC(C)=O)[C@@H](OC(C)=O)[C@H](OC(C)=O)[C@H]1OC(C)=O)NS(=O)(=O)c1ccc(C)cc1,0[11.6 µM],-,-,0[11.6 µM],0[11.5 µM]
Clc1ccc(/C=N/Nc2nc(Cl)nc3ccccc23)cc1,0,0,0,?,?
NC(=O)CC[C@H](NC(=O)c1ccc(F)cc1)C(=O)OCC(=O)NCc1ccc(F)cc1,0,0,0,0,0
C/C(CC(=O)N1CCN(C=O)CC1)=N\NC(=O)c1cc2ccccc2cc1O,?,0,0,?,25.1µM
CC(=O)c1cccc(NC(=O)Nc2csc3c2CCCC3)c1,?,0,-,11µM[quencher],?
Cc1nn(-c2ccc(N3CCCC3)nn2)c(C)c1CCC(=O)Nc1ccc(F)c(Cl)c1,0,-,-,0,0
CCOC(=O)N1CCc2c(sc(NCc3cc(OC)ccc3OC)c2C(=O)Nc2cc(OC)ccc2OC)C1,0,-,-,?,?
COc1cc(O)c(C(=O)c2ccccc2)cc1O,14.1µM,-,0,12.6µM[quencher],7.94µM
Cc1ccc(C(C(=O)NCc2ccco2)N(Cc2ccco2)C(=O)CNC(=O)c2ccco2)cc1 (stereo unspecified),?,0,-,0,7.1µM
CN(C)c1ccc(N=Cc2nc(-c3ccccc3)oc2OC(=O)c2cccc(Cl)c2)cc1,?,0,0,?,7.9µM
O=C(/C=C/c1cccs1)Nc1ccncc1,0,0,0,0,0
CCCN(CCC)C(=O)Cn1c(=O)n(-c2cccc(C(F)(F)F)c2)c(=O)c2c(C)c(C)sc21,0,-,-,0,0
CCOc1ccc(-c2cc(NC(=O)c3ccc(C)cc3)c(C(=O)OC)s2)cc1,0,-,-,0,0
O=C1ON=C(c2ccccc2)/C1=C/c1cccnc1,0,0,0,0,0
CC(=O)Nc1ccc(S(=O)(=O)N2CCN(S(=O)(=O)N3CCCCC3)CC2)cc1,0,0,-,0,0
COc1ccc(Nc2nc3ccccc3nc2-n2nc(C)cc2C)cc1,0,0,0,?,0
COC(=O)C1=C(C(=O)OC)[C@@H]2N(C)c3ccccc3[C@@]23C[C@@H](C(=O)OC)N(S(=O)(=O)c2c(C)noc2C)C3=N1,0[11.6 µM],-,0[7.66 µM],0[11.6 µM],0[11.5 µM]
Cc1nn(-c2ccccn2)c2c1C(=O)C(Br)CC2 (stereo unspecified),3.2µM,0,0,?,2.8µM
Cc1cc(NC(=O)Nc2ccc(N(C)C)cc2)c2cc(F)cc(F)c2n1,0,-,0,7.9µM[quencher],?
COc1ccc(Cn2c(C(=O)O)c(CNCCc3cc(OC)ccc3OC)c3ccc(C)cc32)cc1,0,-,-,0,0
CC1CCN(S(=O)(=O)c2ccc3nc(Nc4cccc(F)c4)ccc3c2)CC1,13µM,-,-,?,0
[O-]/[N+](=C\c1ccncc1)c1ccc(Br)cc1,?,0,0,0,32µM
O=[N+]([O-])c1cc(Cl)ccc1NCCNS(=O)(=O)c1ccccc1,0,0,0,?,13µM
c1ccc(-c2noc(-c3ccc4c(c3)OCO4)n2)cc1,0,0,10µM,0,0
CCn1c(=O)cc(OCC(=O)Nc2cc(OC)c(OC)c(OC)c2)c2ccccc21,?,-,-,?,0
COc1ccc(CNc2nc(-c3ccco3)nn2S(=O)(=O)c2ccc3ccccc3c2)cc1OC,?,-,-,?,0
Cc1c(-c2cccc(NC(=O)Nc3ccc(Cl)cc3)c2)nc2ncccn12,20µM,-,-,10µM[quencher],0

# Assay outcomes from PubChem.
